Assay results as given in PubChem BioAssay AID1942 (Johns Hopkins Ion Channel Center, 2009).
Screen size: about 2,400 compounds; about 580 (24%) were called active. A selection follows. Values without a mark were called inactive.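 Rule for the calls: active = activity change at or above the mean plus 3 SD of buffer wells without dofetilide, per plate; inactive = the rest.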

biological target: Potassium voltage-gated channel subfamily KQT member 2 (Rattus norvegicus) (UniProt O88943); assay: rat KCNQ2 channel activation by compounds alone, confirmation, counter-screen for hERG block protector project, cell-based, CHO, FluxOR thallium flux (AID 1942); details: CHO-KCNQ2 cells, FluxOR thallium flux fluorescence; at 10 µM; active compounds read high;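 note: normalized value minus buffer-control mean plus three SD of buffer wells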
Sequence (O88943 whole entry, looked up): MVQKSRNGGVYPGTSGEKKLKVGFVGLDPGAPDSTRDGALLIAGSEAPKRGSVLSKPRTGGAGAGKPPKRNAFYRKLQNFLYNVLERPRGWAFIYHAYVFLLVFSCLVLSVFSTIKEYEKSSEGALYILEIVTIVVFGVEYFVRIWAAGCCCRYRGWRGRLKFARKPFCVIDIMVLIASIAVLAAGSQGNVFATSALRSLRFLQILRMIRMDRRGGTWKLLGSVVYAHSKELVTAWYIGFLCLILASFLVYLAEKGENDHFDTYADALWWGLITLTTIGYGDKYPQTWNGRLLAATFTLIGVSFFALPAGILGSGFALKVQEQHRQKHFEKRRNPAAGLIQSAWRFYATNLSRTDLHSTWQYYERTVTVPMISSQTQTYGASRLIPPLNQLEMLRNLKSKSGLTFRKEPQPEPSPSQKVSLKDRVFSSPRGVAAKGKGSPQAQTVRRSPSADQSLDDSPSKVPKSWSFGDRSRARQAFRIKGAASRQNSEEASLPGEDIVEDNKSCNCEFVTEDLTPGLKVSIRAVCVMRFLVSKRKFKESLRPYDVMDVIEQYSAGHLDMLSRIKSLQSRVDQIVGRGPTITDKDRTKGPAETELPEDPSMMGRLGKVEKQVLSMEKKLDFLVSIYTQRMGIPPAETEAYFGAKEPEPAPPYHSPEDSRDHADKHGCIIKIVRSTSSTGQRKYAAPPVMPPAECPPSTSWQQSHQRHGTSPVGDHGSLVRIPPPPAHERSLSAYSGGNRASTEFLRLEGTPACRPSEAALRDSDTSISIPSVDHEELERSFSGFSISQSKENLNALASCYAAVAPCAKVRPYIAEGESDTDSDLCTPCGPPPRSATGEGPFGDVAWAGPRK

SMILES	activity change, less the hit threshold
COc1ccc(C(CC(=O)O)NC(=O)C(c2ccccc2)c2ccccc2)cc1 (stereo not drawn)	-23.8%
Cc1cccc(N/C(N)=N/c2nc(C)cc(=O)[nH]2)c1	-13.7%
c1cnc2c(Oc3ncnc4sccc34)cccc2c1	-17%
Cc1sc2nc[nH]c(=S)c2c1-c1ccccc1	41.3% (active)
COC(=O)C1CCCN1C(=O)COc1ccc(Cl)cc1Br (stereo not drawn)	8.6% (active)
CN(C)S(=O)(=O)c1cccc(C(=O)Nc2cccnc2)c1	-13.5%
O=C(O)c1ccccc1P(=O)(c1ccccc1)c1ccccc1	-16.8%
O=C(Nc1nnc(-c2ccc3c(c2)CCCC3)o1)c1ccc(Cl)cc1Cl	30.2% (active)
CN(C)c1oc(-c2ccccc2[N+](=O)[O-])nc1C#N	-6.7%
COC(=O)c1ccc(Oc2ccc(S(=O)(=O)N3CCCCC3)cc2N)cc1	-21%
COc1ccc(OC(=O)Cc2cccc3ccccc23)cc1	-8.5%
Cc1cc(C)cc(OCc2nnc(SCC(=O)Nc3ccccc3)o2)c1	-16.8%
Cc1ccccc1C(=O)NNC(=O)C(=O)Nc1cccc(Cl)c1C	17.7% (active)
O=C(CN1C(=O)CSCC1=O)Nc1ccc2c(c1)OCO2	-7.1%
COc1ccccc1C(=O)NNC(=O)C(=O)NC1CCCCC1	49.7% (active)
Oc1c(Br)cc(Cl)cc1C=Nc1ccccc1Br	28.2% (active)
COCCN1C(=O)c2oc3cc(C)c(C)cc3c(=O)c2C1c1ccc(O)cc1 (stereo not drawn)	-0.6%
COc1ccc(C(=O)NC(=S)N(C)C2CCCCC2)cc1Br	0.5% (active)
O=S(=O)(Nc1cccc(-n2cnnn2)c1)c1ccc(Cl)nc1	-9%
O=C(/C=C/Nc1ccc(F)cc1)c1ccco1	-17.3%
CCOc1ccc(C(=O)N/N=C/c2cc([N+](=O)[O-])cs2)cc1	-17.4%

SMILES	activity change, less the hit threshold
CC(C)OC(=O)C1CC(C)(O)C(=O)C(C(=O)OC(C)C)C1c1ccc([N+](=O)[O-])cc1 (stereo not drawn)	-20.5%
CCOC(=O)Cc1nc2ccccc2o1	-2.9%
CCCNC(=O)CN1C(=O)NC(Cc2c[nH]c3ccccc23)C1=O (stereo not drawn)	-17.5%
O=C(CSc1cccc[n+]1[O-])C12CC3CC(CC(C3)C1)C2	-11.8%
Cc1sc2ncnc(SCC(=O)NC(=O)c3cccn3C)c2c1C	-2.4%
COc1cc(Cl)cc(C(c2c(C(=O)O)[nH]c3ccccc23)c2c(C(=O)O)[nH]c3ccccc23)c1O	-20.1%
C/C(=N/NC(=O)c1sc(NS(=O)(=O)c2ccccc2)nc1C)c1sc(N)nc1C	-11.4%
COc1ccc(NC(=S)NC(=O)c2ccc(Br)o2)cc1	11.8% (active)
CC1=[N+]([O-])C(C)(C)C(c2ccc(Br)cc2)=[N+]1[O-]	7.3% (active)
O=C(NC(=S)Nc1ccc(N2CCCCC2)cc1)c1cccs1	-9.5%
Cc1ccc(C(=C2C3C=CC2C2C(=O)NC(=O)C32)c2ccc(C)cc2)cc1 (stereo not drawn)	-17.1%
COCCNC(=O)C1CCN(S(=O)(=O)N2CCC3(CC2)OCCO3)CC1	-21.8%
S=c1[nH]nc(-c2n[nH]c3c2CCC3)n1/N=C/C=C/c1ccccc1	-26.2%
CCOCCOCN(C#N)c1nc(OC)nc(N(C)C)n1	-20.4%
Oc1c(Br)cc(Br)cc1C=Nc1ccc2[nH]ncc2c1	33% (active)
COc1cccc(C(=O)NNC(=O)C(=O)Nc2cccc3ccccc23)c1	59.7% (active)
O=C(O)C1CCN1C1CCCCC1 (stereo not drawn)	-22.9%
COc1ccc(NC(=O)N2CCN(c3ccc([N+](=O)[O-])cc3)CC2)cc1OC	-23.2%
COc1ccc(S(=O)(=O)N2CCCC(C(=O)Nc3ccc(OC)c(OC)c3)C2)cc1 (stereo not drawn)	-17.4%
COc1ccc(CC(=O)Nc2ccccc2Oc2ccccc2)cc1	-0.3%
Brc1ccc(-c2csc(N3CCCCCC3)n2)cc1	-13.8%

SMILES	activity change, less the hit threshold
CCN(Cc1ccc(OC)c(F)c1)C(=O)C1CCCO1 (stereo not drawn)	-7.1%
S=c1nc[nH]c2c1sc1nc(-c3ccccc3)c3c(c12)CCCC3	-4.2%
C/C=C(\C)CN1CCN(c2cccc(C)c2C)CC1	-16.9%
CC(=O)n1nc(-c2ccncc2)nc1SCC(=O)Nc1cccc(Cl)c1	-21.7%
O=C(CSc1nc2cc(Cl)ccc2s1)c1cc2ccccc2o1	-2%
CC1(C)CC2(CCO1)C(Nc1ccccc1)=NC(=S)N2CC(N)=O (stereo not drawn)	-15.8%
CN1C(=O)C2(OCC(C)([N+](=O)[O-])CO2)c2ccccc21 (stereo not drawn)	-9.8%
CC(=O)N(C1=C(N)C(=O)c2ccccc2C1=O)C(C)C	-9.1%
Cc1ccc(C(=O)Nc2nc(=O)n(C)s2)cc1	-12%
CN(C(=O)c1ccc(Cl)c(S(=O)(=O)N2CCOCC2)c1)c1ccccc1C(=O)O	-1.7%
N/C(=N\OCc1ccccc1)c1nonc1N	-14.5%
CCN1CCN(C(=O)c2ccc(Cn3c(=O)[nH]c4cc(OC)c(OC)cc4c3=O)cc2)CC1	-7.7%
Cc1nc(NC(=S)NC(=O)COc2ccc(Cl)cc2)ccc1Br	-19.1%
COc1ccc([N+](=O)[O-])cc1N(CC(=O)NCc1ccco1)S(C)(=O)=O	-12.1%
CCc1ccc2[nH]c(O)c(N=Nc3nc(-c4ccccc4)cs3)c2c1	-16.3%
Clc1cccc(-c2ccc(C=Nc3ccc(N4CCOCC4)cc3)o2)c1Cl	-8.8%
O=C(NC(=S)Nc1cccc([N+](=O)[O-])c1)c1ccco1	-20.7%
CCN1CCN(CC(=O)c2ccc(OC)cc2)CC1	-18.4%
C=CCN(c1ccc(C(=O)NC(C)C)cc1)S(C)(=O)=O	-16.8%
Cc1cccc(NC(=S)c2nc3ccccc3s2)c1	-23.6%
COc1ccc(/C=N/NC(=O)C(=O)N2CCCC2)cc1	-5%
